Measurements taken from PubChem BioAssay (Tox21).
Inconclusive results are not listed. Active and inactive are the calls of the source. Unless noted, the call rests on the fitted dose curve; in most records, active means well fitted curve in the direction sought with a large enough effect in the repeat runs; inconclusive means weak or mixed curves; inactive means flat fitted curve, though single readings scatter.

Experiments:
[1] = qHTS assay to test for compound auto fluorescence at 535 nm (green) in HEK293 cells (AID 720680)
[2] = qHTS assay to test for compound auto fluorescence at 460 nm (blue) in HEK293 cell free culture (AID 720681)
How it was run: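 Compounds were added to cell-free DMEM with 10% FBS and fluorescence read directly. The blue channel used 405 nm excitation and 460 nm emission, with triamterene as the reference fluorophore.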

[3] = qHTS assay to test for compound auto fluorescence at 535 nm (green) in HEK293 cell free culture (AID 720682)
How it was run: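 Each library compound, or DMSO control, is added by pintool to medium alone, comprising DMEM and 10% FBS. Emission at 535 nm following 485 nm excitation is quantified against fluorescein.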

[4] = qHTS assay to test for compound auto fluorescence at 590 nm (red) in HEK293 cell free culture (AID 720683)
How it was run: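 Cell-free wells of DMEM with 10% FBS received compound, and intrinsic fluorescence was read at excitation/emission 540/590 nm. Values expressed as equivalence to Rose Bengal sodium.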

[5] = qHTS assay to test for compound auto fluorescence at 590 nm (red) in HepG2 cell free culture (AID 720684)
How it was run: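 Auto fluorescence equivalency versus Rose Bengal sodium, red channel Ex/Em 540/590 nm; compounds in cell-free MEM/10% FBS; DMSO vehicle control.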

[6] = qHTS assay to test for compound auto fluorescence at 460 nm (blue) in HepG2 cell free culture (AID 720685)
How it was run: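 Cell-free plates of MEM plus 10% FBS received 23 nL compound or DMSO vehicle; blue-channel (405/460 nm) intensity scored against triamterene as reference fluorophore.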

[7] = qHTS assay to test for compound auto fluorescence at 535 nm (green) in HepG2 cell free culture (AID 720686)
[8] = qHTS assay to test for compound auto fluorescence at 460 nm (blue) in HepG2 cells (AID 720687)
How it was run: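 HepG2 cells in MEM with 10% FBS, attached overnight at 37 C, were exposed to compound or DMSO for 1 hr at 37 C, 5% CO2. Blue fluorescence was read at 405/460 nm, with triamterene as reference fluorophore.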

[9] = target: Glucocorticoid receptor (Homo sapiens) (UniProt P04150); test: qHTS assay to identify small molecule agonists of the glucocorticoid receptor (GR) signaling pathway (AID 720691; active means well fitted activation curve with a large enough effect in the signal ratio in the repeat runs, not every such curve was filed as active; the % refers to the signal ratio)
How it was run: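 HeLa GR-bla reporter line; cells pre-incubated 4 h, compound in DMSO 18 h at 37 C; LiveBLAzer B/G FRET substrate 2 h RT; fluorescence intensity read-out.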

[10] = target: Glucocorticoid receptor (Homo sapiens) (UniProt P04150); test: qHTS assay to identify small molecule antagonists of the glucocorticoid receptor (GR) signaling pathway (AID 720692; active means well fitted inhibition curve with a large enough effect in the signal ratio in the repeat runs, not every such curve was filed as active; the % refers to the signal ratio)
How it was run: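 Read-out: beta-lactamase FRET substrate fluorescence, 2 h at room temperature, in HeLa cells stably carrying a GRE-driven bla reporter. Compounds were co-incubated with 5 nM dexamethasone agonist (final) for 18 h at 37 C.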
On the % scale 0 is the no-effect control and ±100 the full control effect.

Sequence of Glucocorticoid receptor (Homo sapiens) (P04150 whole entry, looked up): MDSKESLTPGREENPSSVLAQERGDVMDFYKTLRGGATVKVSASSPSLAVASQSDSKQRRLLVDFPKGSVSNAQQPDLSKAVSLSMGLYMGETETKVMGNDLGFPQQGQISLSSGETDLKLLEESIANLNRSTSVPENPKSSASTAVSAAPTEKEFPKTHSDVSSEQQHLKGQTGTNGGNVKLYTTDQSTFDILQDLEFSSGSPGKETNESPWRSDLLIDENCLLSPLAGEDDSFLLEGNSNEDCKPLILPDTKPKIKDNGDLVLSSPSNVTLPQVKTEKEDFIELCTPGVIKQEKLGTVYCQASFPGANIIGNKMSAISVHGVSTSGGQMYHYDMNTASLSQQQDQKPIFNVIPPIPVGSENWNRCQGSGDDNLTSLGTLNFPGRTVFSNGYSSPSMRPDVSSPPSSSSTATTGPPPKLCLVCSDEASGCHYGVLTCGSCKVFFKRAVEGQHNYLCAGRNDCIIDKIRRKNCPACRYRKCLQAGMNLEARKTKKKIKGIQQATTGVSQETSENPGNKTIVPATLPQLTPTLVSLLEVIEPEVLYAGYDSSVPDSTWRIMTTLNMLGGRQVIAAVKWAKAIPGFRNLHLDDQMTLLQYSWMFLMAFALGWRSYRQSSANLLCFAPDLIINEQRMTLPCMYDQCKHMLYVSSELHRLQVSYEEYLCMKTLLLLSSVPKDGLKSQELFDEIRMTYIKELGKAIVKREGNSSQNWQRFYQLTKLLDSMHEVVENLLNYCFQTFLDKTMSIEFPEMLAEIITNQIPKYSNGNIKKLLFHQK

Cc1ncc([N+](=O)[O-])n1CC(O)CCl (stereo not given)
inactive: fluorescence, % of fluorescein [1] -0.0185% [at 18.6 µM] | fluorescence, % of fluorescent control [2] -0.008% [at 18.6 µM] | activity change [3] 0.017% [at 18.6 µM] | fluorescence, % of fluorescent control [4] -0.0564% [at 18.6 µM] | fluorescence, % of Rose Bengal [5] 0.0054% [at 18.6 µM] | fluorescence, % of fluorescent control [6] -0.0905% [at 18.6 µM] | fluorescence, % of fluorescein control [7] -0.0146% [at 18.6 µM] | fluorescence, % of fluorescent control [8] -0.0428% [at 18.6 µM] | Potency [9] | outcome [10]

CCCCCCCC[Si](OCC)(OCC)OCC
inactive: outcome [1] | outcome [2] | outcome [3] | outcome [4] | outcome [5] | outcome [6] | outcome [7] | outcome [8] | Potency [9] | outcome [10]

CO[Si](CCCCl)(OC)OC
inactive: outcome [1] | outcome [2] | outcome [3] | outcome [4] | outcome [5] | outcome [6] | outcome [7] | outcome [8] | Potency [9] | outcome [10]

C=CCCCCCCCCCCC
inactive: fluorescence, % of fluorescein [1] 0.0165% [at 3.72 µM] | fluorescence, % of fluorescent control [2] -0.158% [at 3.72 µM] | activity change [3] 0.0052% [at 3.72 µM] | fluorescence, % of fluorescent control [4] -0.0144% [at 3.72 µM] | fluorescence, % of Rose Bengal [5] 0.0242% [at 3.72 µM] | fluorescence, % of fluorescent control [6] 0.0228% [at 3.72 µM] | fluorescence, % of fluorescein control [7] 0.0296% [at 3.72 µM] | fluorescence, % of fluorescent control [8] -0.017% [at 3.72 µM] | activation [9] -0.645% [at 6.9 µM] | activity change, negative = inhibition [10] -6.37% [at 7.04 µM]

Nc1ccc(S(=O)(=O)NC(=O)c2ccccc2)cc1
inactive: fluorescence, % of fluorescein [1] -0.0049% [at 18.6 µM] | fluorescence, % of fluorescent control [2] -0.0169% [at 18.6 µM] | activity change [3] 0.0575% [at 18.6 µM] | fluorescence, % of fluorescent control [4] -0.201% [at 18.6 µM] | fluorescence, % of Rose Bengal [5] -0.0804% [at 18.6 µM] | fluorescence, % of fluorescent control [6] -0.0907% [at 18.6 µM] | fluorescence, % of fluorescein control [7] -0.0092% [at 18.6 µM] | fluorescence, % of fluorescent control [8] -0.0228% [at 18.6 µM] | Potency [9] | outcome [10]

CCCCC(CC)C(=O)OC(C)C (stereo not given)
inactive: outcome [1] | outcome [2] | outcome [3] | outcome [4] | outcome [5] | outcome [6] | outcome [7] | outcome [8] | Potency [9] | outcome [10]

Nc1ccc(S(=O)(=O)Nc2ccccn2)cc1
inactive: fluorescence, % of fluorescein [1] 0.0233% [at 18.6 µM] | fluorescence, % of fluorescent control [2] -0.0806% [at 18.6 µM] | activity change [3] 0.0547% [at 18.6 µM] | fluorescence, % of fluorescent control [4] 0.101% [at 18.6 µM] | fluorescence, % of Rose Bengal [5] 0.012% [at 18.6 µM] | fluorescence, % of fluorescent control [6] -0.12% [at 18.6 µM] | fluorescence, % of fluorescein control [7] -0.0379% [at 18.6 µM] | fluorescence, % of fluorescent control [8] 0.149% [at 18.6 µM] | Potency [9] | outcome [10]

CCCCCC1CCCC(=O)O1 (stereo not given)
inactive: outcome [1] | outcome [2] | outcome [3] | outcome [4] | outcome [5] | outcome [6] | outcome [7] | outcome [8] | Potency [9] | outcome [10]

CC(C)c1ccccc1O
inactive: outcome [1] | outcome [2] | outcome [3] | outcome [4] | outcome [5] | outcome [6] | outcome [7] | outcome [8] | Potency [9] | outcome [10]

O=C1c2ccccc2-c2ccccc21
inactive: outcome [1] | outcome [2] | outcome [3] | outcome [4] | outcome [5] | outcome [6] | outcome [7] | outcome [8] | Potency [9] | outcome [10]

COc1ccc(NS(=O)(=O)c2ccc(N)cc2)nn1
inactive: fluorescence, % of fluorescein [1] -0.0152% [at 18.6 µM] | fluorescence, % of fluorescent control [2] 0.201% [at 18.6 µM] | activity change [3] -0.0484% [at 18.6 µM] | fluorescence, % of fluorescent control [4] -0.041% [at 18.6 µM] | fluorescence, % of Rose Bengal [5] -0.359% [at 18.6 µM] | fluorescence, % of fluorescent control [6] -0.109% [at 18.6 µM] | fluorescence, % of fluorescein control [7] -0.0862% [at 18.6 µM] | fluorescence, % of fluorescent control [8] 0.0805% [at 18.6 µM] | Potency [9] | outcome [10]

CCCCCCCCC(=O)OCC
inactive: outcome [1] | outcome [2] | outcome [3] | outcome [4] | outcome [5] | outcome [6] | outcome [7] | outcome [8] | Potency [9] | outcome [10]

C=CCOc1cc(Cl)ccc1C(=O)NCCN(CC)CC
inactive: outcome [1] | outcome [2] | outcome [3] | outcome [4] | outcome [5] | outcome [6] | outcome [7] | outcome [8] | Potency [9] | outcome [10]

Nc1cc(S(=O)(=O)O)ccc1S(=O)(=O)O
inactive: outcome [1] | outcome [2] | outcome [3] | outcome [4] | outcome [5] | outcome [6] | outcome [7] | outcome [8] | Potency [9] | outcome [10]

CCCCC(CC)COC(=O)c1ccccc1 (stereo not given)
inactive: outcome [1] | outcome [2] | outcome [3] | outcome [4] | outcome [5] | outcome [6] | outcome [7] | outcome [8] | Potency [9] | outcome [10]

O=C(O)c1ccccc1C(=O)OCc1ccccc1
inactive: outcome [1] | outcome [2] | outcome [3] | outcome [4] | outcome [5] | outcome [6] | outcome [7] | outcome [8] | Potency [9] | outcome [10]

CC(C)COC(=O)CC(C(=O)OCC(C)C)S(=O)(=O)O (stereo not given)
inactive: outcome [1] | outcome [2] | outcome [3] | outcome [4] | outcome [5] | outcome [6] | outcome [7] | outcome [8] | Potency [9] | outcome [10]

O=C(O)c1ccccc1C(=O)Nc1ccc(S(=O)(=O)Nc2nccs2)cc1
inactive: outcome [1] | outcome [2] | outcome [3] | outcome [4] | outcome [5] | outcome [6] | outcome [7] | outcome [8] | Potency [9] | outcome [10]

Nc1c(NC/C=C\COc2cc(CN3CCCCC3)ccn2)c(=O)c1=O
inactive: outcome [1] | outcome [2] | outcome [3] | outcome [4] | outcome [5] | outcome [6] | outcome [7] | outcome [8] | Potency [9] | outcome [10]

Cc1nc([N+](=O)[O-])cn1-c1ccc([N+](=O)[O-])cc1
inactive: outcome [1] | outcome [2] | outcome [3] | outcome [4] | outcome [5] | outcome [6] | outcome [7] | outcome [8] | Potency [9] | outcome [10]

C=C[Si](C)(C)O[Si](C)(C)C=C
inactive: outcome [1] | outcome [2] | outcome [3] | outcome [4] | outcome [5] | outcome [6] | outcome [7] | outcome [8] | Potency [9] | outcome [10]
